Laboratory results reported in PubChem BioAssay (EPA / NIEHS).
Where “and” joins values, the source holds several entries; their conditions need not be identical. Equal entries are not always repeated. The source holds several records for some structures; these can differ, active in one and inactive in another. Calls of active or inactive are those of the source. How the source made its calls: active means hit-call score of the fitted dose curve at least 0.9, where 1 is the maximum; inactive means score below 0.9.

experiment: BSK_4H_SRB: Viability Assessment in the BioMAP Diversity Plus: 4H Assay (AID 2283027); details: primary human endothelial cells (HUVEC);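 further: cells exposed to compound for 24 h before staining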;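 on AC50: curves fitted both ways versus DMSO so AC50 may be loss or gain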
Method: BSK_4H is a cell-based, multiplexed-readout assay that uses umbilical vein endothelium, a human vascular primary cell, with measurements taken at 24 hours after chemical dosing in a 96-well plate.BSK_4H_SRB is an assay component measured in the BSK_4H assay. It measures […] related to cell death using Sulforhodamine staining technology.Data from the assay component BSK_4H_SRB was analyzed into 1 assay endpoint. This assay endpoint, BSK_4H_SRB, was analyzed with bidirectional fitting relative to DMSO as the negative control and baseline of activity. Using a type of viability reporter, gain or loss-of-signal activity can be used to understand changes in the signaling. Furthermore, this assay endpoint can be referred to as a primary readout, because this assay has produced multiple assay endpoints where this one serves a signaling function. To generalize the intended target to other relatable targets, this assay endpoint is annotated to the cell morphology intended target family, where the subfamily is cell conformation.
The levels of cell surface (or secreted, indicated by the prefix "s") biomarker endpoints were measured by ELISA. Overt cytotoxicity to cells in confluent adherent cultures (all systems other than the BT system) was assessed by measuring total protein levels using sulforhodamine B (SRB) staining in parallel cultures at the time of biomarker measurements, indicated as SRB endpoints. For proliferation assays for adherent cell types, individual cell types are cultured at sub-confluence and relative cell numbers quantified by SRB staining at time points optimized for each system (48 h: 3C and CASM3C systems; 72 h: BT and HDF3CGF systems; 96 h: SAg system). SRB was performed by staining cells with 0.1% SRB after fixation with 10% TCA and reading wells at 560 nm.Viability and proliferation of PBMC (T cells) was quantified by Alamar Blue reduction for the SAg and BT systems. For PBMC viability (referred to as PBMC Cytotoxicity within the assay endpoint names), cells were plated (75,000/well in a 96-well plate) and then chemical samples added for 1 h before addition of activators, SEB and TSST-1 (20 ng/mL final concentration each). Cells were incubated for 90 h. Then, Alamar Blue (20 uL/well) (Invitrogen, Cat DAL1100) was added for 6 h, and the plates were read with a fluorescence microplate reader at 546/580 nm (excitation/emission). For PBMC proliferation, cells were plated and activated as above but incubated for only 16 h prior to addition of Alamar Blue. Plates were read after 6 h.

SMILES	outcome	AC50
FC(F)(F)C(F)(C(F)(F)F)C(F)(F)C(F)(F)CC1CO1 (stereo not given)	inactive	–
CCCCN(CCCC)SN(C)C(=O)Oc1cccc2c1OC(C)(C)C2	–	27.2 µM (active)
COC(=O)C(F)(F)C(F)(F)OC(F)(C(F)(F)F)C(F)(F)OC(F)=C(F)F (stereo not given)	inactive	–
O=P1(N(CCCl)CCCl)NCCCO1 (stereo not given)	inactive	–
O=[N+]([O-])c1ccc(Cl)c(Cl)c1	inactive	–
COP(=O)(CCC(=O)NCO)OC	inactive	–
OCC(F)(F)OC(F)(F)C(F)(F)OC(F)(F)C(F)(F)OC(F)(F)CO	inactive	30 µM (active)
CC(Cc1ccc(OCC(=O)O)cc1)NCC(O)c1csc(C(F)(F)F)n1 (stereo not given)	inactive	–
CCCN(CCC)c1c([N+](=O)[O-])cc(C(C)C)cc1[N+](=O)[O-]	–	32.8 µM (active)
O=P(Oc1ccccc1)(Oc1ccccc1)Oc1ccccc1	–	28.8 µM (active)
ClC(Cl)=C(c1ccc(Cl)cc1)c1ccccc1Cl	–	12.6 µM (active)
Nc1ccc(Cl)cc1	inactive	–
Nc1ccc([N+](=O)[O-])cc1Cl	inactive	–
CCC(C)(C)c1ccc(O)cc1	inactive	–
O=P(OCC(Br)CBr)(OCC(Br)CBr)OCC(Br)CBr (stereo not given)	–	1.54 µM (active)
CCOP(=S)(NC(C)C)Oc1ccccc1C(=O)OC(C)C (stereo not given)	inactive	–
ClC1=C(Cl)C2(Cl)C3C(Cl)C(Cl)CC3C1(Cl)C2(Cl)Cl (stereo not given)	–	29.6 µM (active)
CCCCC(CC)COC(=O)c1c(Br)c(Br)c(Br)c(Br)c1C(=O)OCC(CC)CCCC (stereo not given)	inactive	–
CCCCCCCc1ccc(O)cc1	–	36.1 µM (active)
O=C(O)C1C(C(=O)O)C2(Cl)C(Cl)=C(Cl)C1(Cl)C2(Cl)Cl (stereo not given)	inactive	–

SMILES	outcome	AC50
COP(N)(=S)OC	inactive	–
CC(C)(C)c1ccccc1OP(=O)(Oc1ccccc1)Oc1ccccc1	–	11.1 µM (active)
COCCOCCO	inactive	–
COP(=O)(O)OC	inactive	–
CC(O)C(F)(F)C(F)(F)F (stereo not given)	inactive	–
CC(C)(C)OOC(C)(C)C	inactive	–
O=C(O)C(Cl)Cl	inactive	–
CN(C)C(=O)Cl	inactive	–
O=C(O)C(F)(OC(F)(F)C(F)(F)C(F)(F)F)C(F)(F)F (stereo not given)	inactive	–
c1ccc(OP(Oc2ccccc2)Oc2ccccc2)cc1	inactive	–
[N-]=[N+]=[N-]	inactive	–
c1ccc2c(c1)sc1ccccc12	inactive	–
ClC(Cl)(Cl)c1ccccc1	inactive	–
c1cc2c3c(cccc3c1)CC2	inactive	–
Nc1cc2c3c(c1)C(c1ccccc1)=N[C@@H](NC(=O)c1cccnc1)C(=O)N3CC2	inactive	–
CCC1(c2ccccc2)C(=O)N=C(O)NC1=O (stereo not given)	inactive	–
O=C(O)C(F)(F)C(F)(F)C(=O)O	inactive	–
CCCCC(CC)COP(=O)(Oc1ccccc1)Oc1ccccc1 (stereo not given)	–	20 µM (active)
OCC(F)(F)OC(F)(F)C(F)(F)OC(F)(F)C(F)(F)OC(F)(F)F	–	47.5 µM (active) and 18.3 µM (active)
